The nature of assay [1]: inhibitors of PAF-induced NFkB signaling in CF airway cells, dose response, cell-based, uHTS hits, panel, cytotoxicity readout (AID 624344). To be noted: CF bronchial epithelial cells, PAF-induced NFkB reporter inhibition, with PAF, run 1; at 79 µM (top of the series) unless noted.
Assay in assay [2]: as above
To be noted: CF bronchial epithelial cells, PAF-induced NFkB reporter inhibition, with PAF, run 2; at 79 µM (top of the series) unless noted.

The values that follow come from PubChem BioAssay.

Each structure is given as a SMILES string.

On to `O=C(N/N=C/c1ccccc1)c1[nH]c2ccc(Br)cc2c1-c1ccccc1`, for which the inhibition – broadly, the change of the read-out against control, counted positive when it falls – is 76.6% in assay [1] and 79.5% in assay [2].

Turning to `CCC(=O)Nc1nc(C)c(-c2csc(Nc3cccc(O)c3)n2)s1`, the values for the inhibition in assay [1] and in assay [2] were 95.9% and 104%, respectively.

On to `Fc1ccccc1-c1csc(=Nc2cccnc2)n1CCCn1ccnc1`, for which the inhibition in assay [1] was 116%; in assay [2], 94.9%.

Turning to `COc1ccc(OC)c(-c2nnc3n2N=C(c2ccc(OC)c(OC4CCOC4)c2)CS3)c1` (stereo not drawn), the inhibition in assay [1] worked out at 103%; in assay [2] it was 107%.

Turning to `Cc1cccc(C(=O)N2[C@@H](C(C)C)COc3cc(Br)ccc3S2(=O)=O)c1`, the results for the inhibition in assay [1] and in assay [2] were 102% and 93.6%, respectively.

As to `COc1cccc(-c2ccc3ncnc(NCc4cccc(C)c4)c3c2)c1`, the inhibition in assay [1] was 118%; in assay [2], 104%.

Consider `O=C1NC(=S)N/C1=C\c1cccnc1`, for which the inhibition in assay [1] stood at 99.3%; in assay [2], 99.2%.

With `C[C@]12CCC(O)CC1CCC1C2CC[C@]2(C)C(c3cc(C(F)(F)F)n[nH]3)CCC12` (stereo partly drawn), the inhibition in assay [1] stood at 121%; in assay [2] it was 99.6%.

Regarding `O=C1OC(c2ccccc2)(c2cc(Br)ccc2O)c2ccccc21` (stereo not drawn), the inhibition in assay [1] was determined as 105%; in assay [2], 116%.

Turning to `CCN(CC)CCN(C(=O)CCS(=O)(=O)c1ccccc1)c1nc2c(C)cc(C)cc2s1`, the inhibition in assay [1] is 106%; in assay [2], 115%.

Turning to `CC(C)C[C@@H](CN1CCCC1CN1C(=S)NC[C@@H]1Cc1ccc(O)cc1)N1C[C@H](Cc2ccc(O)cc2)N(CC2CCCCC2)C1=S` (stereo partly drawn), the values for the inhibition in assay [1] and in assay [2] were 102% and 107%, respectively.

For the compound `COc1ccc(-n2c(C)c(C(C)=O)c3cc(O)ccc32)cc1`, the inhibition in assay [1] amounted to 117%; in assay [2], 95.2%.

`COc1cc(O)cc2cc3c(c(O)c12)C(=O)CC(C)(O)O3` (stereo not drawn): the inhibition in assay [1] was 99.9%; in assay [2], 108%.

Turning to `COc1ccc(-c2cc(=O)oc3cc(O)ccc23)cc1`, the inhibition in assay [1] amounted to 105%; in assay [2], 103%.

Take `Fc1ccc(-n2cc(-c3ccccc3)c3c(N4CCOCC4)ncnc32)cc1`: the results for the inhibition in assay [1] and in assay [2] were 110% and 102%, respectively.

For `NC(=S)N1OC[C@@H]2COc3ccc4ccccc4c3[C@@H]21`, the inhibition worked out at 114% in assay [1] and 105% in assay [2].

For `CCCNC(=O)COC(=O)c1ccccc1C(=O)c1ccc(Cl)c([N+](=O)[O-])c1`, the inhibition in assay [1] was 96.2%; in assay [2], 99.9%.

`COc1ccc(-c2csc(NC3OC(=O)c4c3ccc(OC)c4OC)n2)cc1OC` (stereo not drawn): the results for the inhibition in assay [1] and in assay [2] were 109% and 100%, respectively.

As to `NC(c1csc(NC(=O)Nc2cccc(Cl)c2)n1)c1ccccc1Cl` (stereo not drawn), the inhibition in assay [1] came to 96.3%; in assay [2], 101%.

Turning to `Cc1nn(-c2nccs2)c2c1C(=O)CC(C)(C)C2Br` (stereo not drawn), the inhibition in assay [1] was found to be 108%; in assay [2], 115%.

Consider `Cc1ccc(CNc2ncnc3ccc(-c4ccc(CO)o4)cc23)o1`, for which the figures for the inhibition in assay [1] and in assay [2] were 101% and 99.1%, respectively.

For `Cc1ccc(C(=O)c2cncc(Br)c2)cc1`, the figures for the inhibition in assay [1] and in assay [2] were 86.5% and 93.4%, respectively.

Consider `N#Cc1c(-c2ccc(Cl)cc2)n(O)c2ccccc12`, for which the inhibition in assay [1] amounted to 111%; in assay [2] it was 103%.

For the compound `Cc1ccc(S(=O)(=O)Nc2cccc3ncccc23)s1`, the figures for the inhibition in assay [1] and in assay [2] were 107% and 97%, respectively.
